Screening data (PubChem)
PostGolgi yeast = phenotypic screen on post-Golgi transport, primary screen. 98,000 tested, 0.9% active. AID 739, 2007. post-Golgi transport phenotypic cell assay. inhibition, % at 10 µM;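 note: yeast cells grown in 1536-well plates; yeast grown about 18 h at 30C before absorbance read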
Cav3 T inh = Cav3.2 calcium influx blockers – cell-based, Fluo-4 calcium fluorescence, FDSS, MLSMR library, primary screen | 100,000 tested, 4% active | B-score at 10 µM | Cav3.2-expressing cells; stronger effect = lower value;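 active = single-dose well whose peak fluorescence ratio is a statistical outlier from its plate by either plate-standardised score or position-corrected B-score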
PLAP act = PLAP enzyme activators, biochemical, luminescence, HTS; activation fold at 20 µM; Alkaline phosphatase, placental type (Homo sapiens), P05187; 96,000 tested, 1.2% active; purified PLAP enzyme, luminescent substrate read-out; stronger effect = higher value; in the data active = activation fold above about 2
PostGolgi ctrl = growth inhibition of yeast control strain, primary screen, counter-screen for post-Golgi transport modulator project | 98,000 tested, 5% active | AID 738, 2007 | efflux-deficient yeast background strain, growth absorbance A615, 16 h | inhibition, % at 10 µM
hDAT+cocaine = changed hDAT dopamine uptake under cocaine IC80, either direction, primary screen, cocaine antagonist project, cell-based, LLC-PK1 hDAT, [14C]-dopamine uptake, MLSMR | Sodium-dependent dopamine transporter (Homo sapiens), Q01959 | LLC-PK1 hDAT cells, [14C]-dopamine uptake with cocaine IC80; actives deviate in either direction | B-score at 10 µM | 110,000 tested, 1.3% active | AID 449768, 2010;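 active = Z score or B-score, a plate-position-corrected score, falls beyond the plate's 99.7% confidence bounds, in either direction; inactive = both scores lie inside the 99.7% bounds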
Target sequence (Q01959 whole entry, looked up): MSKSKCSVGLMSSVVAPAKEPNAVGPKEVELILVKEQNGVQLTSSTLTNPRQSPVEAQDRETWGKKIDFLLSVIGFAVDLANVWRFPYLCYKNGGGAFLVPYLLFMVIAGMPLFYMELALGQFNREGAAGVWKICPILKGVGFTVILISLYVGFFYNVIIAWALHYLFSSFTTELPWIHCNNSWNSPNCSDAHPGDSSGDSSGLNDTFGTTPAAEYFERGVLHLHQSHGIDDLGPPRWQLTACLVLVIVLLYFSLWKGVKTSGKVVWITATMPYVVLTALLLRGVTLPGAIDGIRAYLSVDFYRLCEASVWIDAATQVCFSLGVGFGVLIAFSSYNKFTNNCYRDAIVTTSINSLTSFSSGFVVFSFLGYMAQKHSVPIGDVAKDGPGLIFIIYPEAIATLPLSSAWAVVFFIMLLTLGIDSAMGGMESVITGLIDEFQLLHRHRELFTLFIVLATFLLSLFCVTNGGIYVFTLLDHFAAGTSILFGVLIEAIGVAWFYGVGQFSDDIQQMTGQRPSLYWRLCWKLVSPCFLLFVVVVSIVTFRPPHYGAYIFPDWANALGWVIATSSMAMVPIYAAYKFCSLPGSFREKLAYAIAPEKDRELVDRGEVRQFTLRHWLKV
Large screens that a line does not name were inactive. Most compounds without a hit are left out; they make up all but 9.6% or so of the library. Cut-off read from the data, not from the text of the source, unless noted: active = inhibition above about 30%; inactive = the rest.

Cc1cccc(N(CC(=O)NC2CCCC2)C(=O)c2cc3cc4cccc(C)c4nc3s2)c1C	Cav3 T inh -3.26
CCC(C)n1c(=O)c(C(=O)Nc2ccccc2S(N)(=O)=O)c(O)c2ccccc21 (stereo not given)	Cav3 T inh -3.41, PostGolgi ctrl 30.4
COC(=O)C(NC(=O)C(C)Oc1ccccc1)C(C)C (stereo not given)	none
CC(=O)Nc1nc(C(=O)Nc2c(C)n[nH]c2C)cs1	none
Cc1cccc(NC(=O)c2ccccc2OCC(=O)c2ccccc2)c1	PostGolgi ctrl 30.3
COc1ccc(Cl)cc1N(CC(=O)Nc1cccc(SC)c1)S(C)(=O)=O	none
O=C(Nc1ccc(O)cc1)c1ccc(C(=O)c2ccccc2)o1	none
COc1ccccc1N1CCN(C(=O)c2ccc(C(C)(C)C)cc2)CC1	Cav3 T inh -5, PostGolgi ctrl 36
CCn1c(SCC(=O)Nc2nc3ccc(C)cc3s2)nc2c(c1=O)SC(C)C2 (stereo not given)	PostGolgi ctrl 84.2
CN(C)c1nc(SCc2ccccc2Cl)nc2c1CCCC2	PostGolgi yeast 59, PostGolgi ctrl 36
Cc1cccc(C(=O)N/N=C/c2ccncc2)c1	none
Cc1cccc(C)c1N(CC(=O)Nc1cc(Cl)ccc1Oc1ccccc1)S(C)(=O)=O	Cav3 T inh -5.64, PostGolgi ctrl 50.3
O=c1ccn(-c2cccc(C(F)(F)F)c2)nc1-c1ccn(-c2ccccc2F)n1	Cav3 T inh -8
COc1ccc(-c2nc3ccccc3n2Cc2ccc(C)cc2)cc1	PostGolgi yeast 31, PostGolgi ctrl 43
CCn1ncc(Cl)c1C(=O)Nc1cc(Cl)ccc1Cl	none
CCOc1ccccc1C(=O)Nc1cccc(-c2nnc(-c3ccccc3)o2)c1	PostGolgi ctrl 31.5
CCOc1cccc(SCc2noc(C(=O)NCCOC)c2C(=O)O)c1	PostGolgi ctrl 33.4
CC1=C(C(=O)OC(C)C)C(c2ccccn2)n2ncnc2N1 (stereo not given)	PostGolgi ctrl 33.4
C=CCn1c(-c2ccc(C)cc2)nc2ccccc21	none
CSC1=NCCN1C(=O)c1c(F)cccc1F	none
N#Cc1cccc(C(c2nnnn2C2CCCC2)N2CCC(Cc3ccccc3)CC2)c1 (stereo not given)	Cav3 T inh -7 (no result: PostGolgi yeast, PLAP act, PostGolgi ctrl)
O=C(C(Cc1ccccc1)n1cccc1)N1CCc2ccccc21 (stereo not given)	Cav3 T inh -6.22
CC1CCCCN1C(=O)CSCC(=O)Nc1nc(-c2cccs2)cs1 (stereo not given)	Cav3 T inh -4.93, PostGolgi ctrl 73.1 (no result: PLAP act)
COC(=O)[C@@H](NC(=O)NC1CCCc2ccccc21)C(C)C (stereo not given in full)	none
CC(NC(=S)NCCc1ccccc1)C(c1cccs1)N1CCN(Cc2ccccc2)CC1 (stereo not given)	Cav3 T inh -4.6 (no result: PostGolgi yeast, PLAP act, PostGolgi ctrl)
Cn1c(O)c(C=NCC2CCNCC2)c(=O)n(C)c1=O	none (no result: PostGolgi yeast, PLAP act, PostGolgi ctrl)
Cc1cccc(C(=O)NC(=S)Nc2ccc(S(=O)(=O)N3CCCCC3)cc2)c1	none
Cc1nc(N2N=C3/C(=C/c4ccc(F)cc4)CCCC3C2c2ccc(F)cc2)sc1C(=O)N(C)C (stereo not given)	PLAP act 2 (no result: Cav3 T inh, hDAT+cocaine)
CCOC(=O)c1cccc(NC(=O)CSc2nnc(COc3ccccc3)n2CC)c1	Cav3 T inh -6.1
CCn1c(CNC(=O)COc2ccc(C(C)C)cc2)nnc1SCC(=O)Nc1ccccc1	Cav3 T inh -4
CCCCC(=O)Nc1cccc(-c2nc3ncccc3o2)c1	none
CCn1c(COc2cccc3ccccc23)nnc1SCC(=O)OC1CCCCC1	Cav3 T inh -5.6, PLAP act 2.5
Oc1c(C=Nc2cccnc2)sc2ccccc12	PostGolgi ctrl 31
Cc1ccccc1-c1ccc(C(=O)Nc2cccc(F)c2)o1	none (no result: PostGolgi yeast, PLAP act, PostGolgi ctrl)
O=C(CC(=O)NC1CCCCC1)N/N=C/c1cccc2ccccc12	none
Cc1ccc2nc(-c3ccc(O)cc3)c(Nc3ccc4c(c3)OCCO4)n2c1	none
S=c1nc(-c2ccccc2)[nH]n1-c1ccccc1	none (no result: Cav3 T inh, hDAT+cocaine)
COc1ccc(-n2ccc(-c3nn(-c4cccc(C(F)(F)F)c4)ccc3=O)n2)cc1	Cav3 T inh -4.4, PostGolgi ctrl 31
c1ccc(-c2nc(N3CCN(c4ccccc4)CC3)nc(-n3ccnc3)n2)cc1	PostGolgi ctrl 53.8
CCOc1ccc(C2OC(=O)Cc3cc(OC)c(OC)cc32)cc1 (stereo not given)	none
CCCCCCNS(=O)(=O)c1ccc(Cl)s1	Cav3 T inh -6.4
CN(C)/C=N/c1c(C#N)nnn1Cc1ccccc1	none
CC(=O)C1=C(O)C(=O)N(c2cccnc2)C1c1ccc(Cl)cc1 (stereo not given)	none
CS(=O)c1ccccc1-c1nc(-c2cc(C(F)(F)F)cc(C(F)(F)F)c2)no1 (stereo not given)	none (no result: Cav3 T inh, hDAT+cocaine)
Cc1cccc(C(=O)N2CCN(c3ccc(C(F)(F)F)cn3)CC2)c1C	Cav3 T inh -4.7, PLAP act 2.1
O=C(Nc1ccccc1-c1nc2ccccc2s1)c1cccnc1Cl	none
CC(C)CC(c1nnnn1C(C)C)N1CCN(c2cccc(Cl)c2)CC1 (stereo not given)	Cav3 T inh -3.51, PostGolgi ctrl 72.7
O=C(Nc1ccccc1)OCC1CCCN2CCCCC12 (stereo not given)	none
COc1ccccc1CNc1n[nH]c(NCc2ccccc2OC)n1	none
CC(=O)NC1C(c2nc3ccccc3s2)=C(c2ccccc2)C(=O)N1c1ccc(C)cc1 (stereo not given)	PostGolgi yeast 64 (no result: Cav3 T inh)
O=S(Cc1cc(Oc2ccccc2)nc(-c2ccccc2)n1)c1ccccc1 (stereo not given)	Cav3 T inh -6.6, PostGolgi ctrl 35
CCn1c(COc2cccc(C)c2)nnc1SCC(=O)Nc1cccc(C(=O)OC)c1	none
CCCn1c2ccccc2c2nnc(SCC(=O)OC)nc21	none
Cc1cc([N+](=O)[O-])nn1CC(=O)NNC(=S)Nc1ccc(Cl)cc1	none
CC(C)C(=O)NC(NC(=S)Nc1cccc2cccnc12)C(Cl)(Cl)Cl (stereo not given)	none
O=C(CN1C(=O)COc2ccccc21)N(Cc1cccnc1)Cc1ccccc1F	none
Cc1ccc(-n2ncc(C#N)c2/N=C/N(C)C)cc1	PostGolgi ctrl 33
